# From PubChem BioAssay (EPA / NIEHS)
# Active and inactive are the calls of the source. How the source made its calls: active means hit-call score of the fitted dose curve at least 0.9, where 1 is the maximum; inactive means score below 0.9.
# Tests used:
# [1] = CEETOX_H295R_TESTO: CeeTox H295R High-throughput Steroidogenesis Assay for Testosterone (TESTO) (AID 2283457); conditions: actives raise or lower the signal;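 on AC50: cells exposed to chemicals for 48 h before medium collection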
# How it was run: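 Testosterone synthesis is assessed in human adrenocortical H295R cells after 48 h of chemical exposure, using HPLC-MS/MS of extracted medium. Activity is fitted in both directions against DMSO control.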
# [2] = read-out: growth arrest and DNA damage 45 (GADD45A), GADD45A (gene 1647); experiment: LTEA_HepaRG_GADD45A: Life Technologies and Expression Analysis (LTEA) Assay for growth arrest and DNA damage 45 (GADD45A) using HepaRG (AID 2283458); conditions: mRNA level, 48 h; actives raise or lower the signal
# How it was run: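 Differentiated HepaRG cells exposed 48 h in serum-free induction medium to 8 concentrations, top 100 uM in half-log steps, 0.5% DMSO. GADD45A mRNA quantified by qRT-PCR, normalized to ACTB, GAPDH and POLR2A; bidirectional fit versus DMSO.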
# [3] = read-out: Forkhead box O3 (FOXO3), FOXO3 (gene 2309); experiment: LTEA_HepaRG_FOXO3: Life Technologies and Expression Analysis (LTEA) Assay for Forkhead box O3 (FOXO3) using HepaRG (AID 2283459); conditions: mRNA level, 48 h; actives raise or lower the signal
# How it was run: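 Differentiated human HepaRG cells, 48 h post-plating, exposed in duplicate for 48 h in serum-free induction medium; 8-point half-log series from 100 uM in 0.5% DMSO. FOXO3 mRNA by TaqMan qRT-PCR, normalized to ACTB/GAPDH/POLR2A; bidirectional fit versus DMSO.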
# [4] = read-out: ABC Transporter (ABCB1), ABCB1 (gene 5243); experiment: LTEA_HepaRG_ABCB1: Life Technologies and Expression Analysis (LTEA) Assay for ABC Transporter (ABCB1) using HepaRG (AID 2283460); conditions: mRNA level, 48 h; actives raise or lower the signal
# How it was run: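 HepaRG cells exposed in duplicate for 48 h in serum-free induction medium to eight half-log concentrations up to 100 uM in 0.5% DMSO. ABCB1 mRNA quantified by qRT-PCR, normalised to ACTB, GAPDH and POLR2A; fitted bidirectionally versus DMSO.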
# [5] = read-out: growth arrest and DNA damage 45 (GADD45B), GADD45B (gene 4616); experiment: LTEA_HepaRG_GADD45B: Life Technologies and Expression Analysis (LTEA) Assay for growth arrest and DNA damage 45 (GADD45B) using HepaRG (AID 2283461); conditions: mRNA level, 48 h; actives raise or lower the signal
# How it was run: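 Values are bidirectional concentration-response fits against 0.5% DMSO controls. Underlying data: qRT-PCR mRNA levels in human HepaRG liver cells treated 48 h in serum-free induction medium, eight concentrations topping at 100 uM.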
# [6] = read-out: ABC Transporter (ABCC3), ABCC3 (gene 8714); experiment: LTEA_HepaRG_ABCC3: Life Technologies and Expression Analysis (LTEA) Assay for ABC Transporter (ABCC3) using HepaRG (AID 2283462); conditions: mRNA level, 48 h; actives raise or lower the signal
# How it was run: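 Differentiated HepaRG liver cells receive test chemicals at eight concentrations (max 100 uM) for 48 h. Expression of ABCC3 is quantified by qRT-PCR against ACTB, GAPDH and POLR2A, and activity is fitted in both directions against the DMSO control.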
# [7] = read-out: ABC Transporter (ABCB11), ABCB11 (gene 8647); experiment: LTEA_HepaRG_ABCB11: Life Technologies and Expression Analysis (LTEA) Assay for ABC Transporter (ABCB11) using HepaRG (AID 2283463); conditions: mRNA level, 48 h; actives raise or lower the signal
# How it was run: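 Differentiated human HepaRG cells in serum-free induction medium, dosed in duplicate for 48 h. Eight-point half-log series from 100 uM in 0.5% DMSO; ABCB11 mRNA by qRT-PCR, normalized to ACTB, GAPDH, POLR2A, fitted bidirectionally versus DMSO.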
# [8] = read-out: ABC Transporter (ABCC2), ABCC2 (gene 1244); experiment: LTEA_HepaRG_ABCC2: Life Technologies and Expression Analysis (LTEA) Assay for ABC Transporter (ABCC2) using HepaRG (AID 2283464); conditions: mRNA level, 48 h; actives raise or lower the signal
# How it was run: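 Gene expression of ABCC2 was determined by qRT-PCR in HepaRG cells exposed 48 h to chemicals (highest 100 uM, half-log dilutions). Activity was fitted in both directions relative to 0.5% DMSO vehicle.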
# [9] = read-out: Broad substrate specificity ATP-binding cassette transporter ABCG2 (Homo sapiens) (UniProt Q9UNQ0); experiment: LTEA_HepaRG_ABCG2: Life Technologies and Expression Analysis (LTEA) Assay for ABC Transporter (ABCG2) using HepaRG (AID 2283465); conditions: mRNA level, 48 h; actives raise or lower the signal
# How it was run: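 Differentiated HepaRG cells were exposed for 48 h in serum-free induction medium to 8 half-log concentrations, top 100 uM, in 0.5% DMSO. ABCG2 mRNA was measured by qRT-PCR, normalized to ACTB, GAPDH and POLR2A, with bidirectional fitting versus DMSO.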
# [10] = read-out: ATP-citrate lyase (ACLY), ACLY (gene 47); experiment: LTEA_HepaRG_ACLY: Life Technologies and Expression Analysis (LTEA) Assay for ATP-citrate lyase (ACLY) using HepaRG (AID 2283466); conditions: mRNA level, 48 h; actives raise or lower the signal
# How it was run: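 Differentiated HepaRG cells exposed 48 h in serum-free induction medium to eight half-log concentrations up to 100 uM in 0.5% DMSO, duplicates. Transcript measured by Fluidigm TaqMan qRT-PCR, normalized to ACTB, GAPDH, POLR2A; bidirectional fit versus DMSO.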
# [11] = read-out: Alkaline Phosphatase, Placental (ALPP) gene, ALPP (gene 250); experiment: LTEA_HepaRG_ALPP: Life Technologies and Expression Analysis (LTEA) Assay for Alkaline Phosphatase, Placental (ALPP) gene using HepaRG (AID 2283468); conditions: mRNA level, 48 h; actives raise or lower the signal
# How it was run: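 Expression of ALPP was quantified by qRT-PCR against three housekeeping genes in human HepaRG cultures treated for 48 h with an eight-point concentration series up to 100 uM. Activity in either direction was fitted relative to 0.5% DMSO.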
# [12] = read-out: Bcl-2 (BAD) gene, BAD (gene 572); experiment: LTEA_HepaRG_BAD: Life Technologies and Expression Analysis (LTEA) Assay for Bcl-2 (BAD) gene using HepaRG (AID 2283469); conditions: mRNA level, 48 h; actives raise or lower the signal
# How it was run: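 Differentiated HepaRG cells were exposed in duplicate in 0.5% DMSO for 48 h to eight-point half-log concentrations up to 100 uM. BAD mRNA was measured by Fluidigm TaqMan qRT-PCR, normalized to ACTB, GAPDH and POLR2A, and fitted bidirectionally against DMSO.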
# [13] = read-out: Bcl-2 (BAX) gene, BAX (gene 581); experiment: LTEA_HepaRG_BAX: Life Technologies and Expression Analysis (LTEA) Assay for Bcl-2 (BAX) gene using HepaRG (AID 2283470); conditions: mRNA level, 48 h; actives raise or lower the signal
# How it was run: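 Differentiated HepaRG cells exposed 48 h in serum-free induction medium, eight half-log concentrations from 100 uM, in duplicate, 0.5% DMSO vehicle. BAX mRNA by TaqMan qRT-PCR, normalised to ACTB, GAPDH and POLR2A.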
# [14] = read-out: adenosine kinase (ADK) gene, ADK (gene 132); experiment: LTEA_HepaRG_ADK: Life Technologies and Expression Analysis (LTEA) Assay for adenosine kinase (ADK) gene using HepaRG (AID 2283471); conditions: mRNA level, 48 h; actives raise or lower the signal
# How it was run: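 Following 48 h exposure of HepaRG cells in 0.5% DMSO (top concentration 100 uM, duplicate wells), ADK mRNA induction or suppression was measured by qRT-PCR, normalised to ACTB/GAPDH/POLR2A, and fitted bidirectionally relative to vehicle.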
# [15] = read-out: Alpha-fetoprotein (AFP) gene, AFP (gene 174); experiment: LTEA_HepaRG_AFP: Life Technologies and Expression Analysis (LTEA) Assay for Alpha-fetoprotein (AFP) gene using HepaRG (AID 2283472); conditions: mRNA level, 48 h; actives raise or lower the signal
# How it was run: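 Differentiated human HepaRG cells exposed 48 h in serum-free induction medium, 8-point half-log series from 100 uM in 0.5% DMSO, duplicate. AFP mRNA by qRT-PCR, normalized to ACTB, GAPDH, POLR2A; bidirectional fit vs DMSO.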
# BCL2L11 (gene 10018) = experiment: LTEA_HepaRG_BCL2L11: Life Technologies and Expression Analysis (LTEA) Assay for Bcl-2 (BCL2L11) gene using HepaRG (AID 2283473); conditions: mRNA level, 48 h; actives raise or lower the signal
# How it was run: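 Cells were plated, cultured 48 h, switched to serum-free induction medium, then dosed in duplicate for 48 h at eight half-log concentrations up to 100 uM. Lysates underwent RNA isolation and TaqMan qRT-PCR; gain or loss versus DMSO was fitted.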
# [16] = read-out: Apolipoprotein A-V (APOA5) gene, APOA5 (gene 116519); experiment: LTEA_HepaRG_APOA5: Life Technologies and Expression Analysis (LTEA) Assay for Apolipoprotein A-V (APOA5) gene using HepaRG (AID 2283474); conditions: mRNA level, 48 h; actives raise or lower the signal
# How it was run: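 Human liver HepaRG cells are treated 48 h with test chemicals (100 uM top, half-log dilutions, 0.5% DMSO). APOA5 mRNA induction or loss is measured by qRT-PCR relative to vehicle.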
# [17] = read-out: Apoptosis regulator Bcl-2 (Homo sapiens) (UniProt P10415); experiment: LTEA_HepaRG_BCL2: Life Technologies and Expression Analysis (LTEA) Assay for Bcl-2 gene using HepaRG (AID 2283475); conditions: mRNA level, 48 h; actives raise or lower the signal
# How it was run: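 Differentiated human HepaRG cells in serum-free induction medium exposed 48 h, in duplicate, to 8-point half-log series from 100 uM in 0.5% DMSO. BCL2 mRNA by qRT-PCR (TaqMan/Fluidigm), normalized to ACTB, GAPDH, POLR2A; bidirectional fit against DMSO.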
# [18] = read-out: Bcl-2 (BID) gene, BID (gene 637); experiment: LTEA_HepaRG_BID: Life Technologies and Expression Analysis (LTEA) Assay for Bcl-2 (BID) gene using HepaRG (AID 2283476); conditions: mRNA level, 48 h; actives raise or lower the signal
# How it was run: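 Gene expression by qRT-PCR in HepaRG cells after 48 h exposure, duplicate wells, eight half-log concentrations topping at 100 uM in 0.5% DMSO. Normalized to ACTB, GAPDH, POLR2A; bidirectional fitting relative to DMSO.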
# [19] = read-out: Peroxisomal acyl-coenzyme A oxidase 1 (ACOX1) gene, ACOX1 (gene 51); experiment: LTEA_HepaRG_ACOX1: Life Technologies and Expression Analysis (LTEA) Assay for Peroxisomal acyl-coenzyme A oxidase 1 (ACOX1) gene using HepaRG (AID 2283467); conditions: mRNA level, 48 h; actives raise or lower the signal
# How it was run: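 HepaRG cells, plated 48 h then switched to serum-free induction medium, were exposed in duplicate for 48 h to 8-point half-log concentrations up to 100 uM in 0.5% DMSO. ACOX1 mRNA was measured by qRT-PCR, normalized to ACTB/GAPDH/POLR2A, and fitted bidirectionally versus DMSO.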
# Broad substrate specificity ATP-binding cassette transporter ABCG2 (Homo sapiens), sequence (Q9UNQ0 whole entry, looked up): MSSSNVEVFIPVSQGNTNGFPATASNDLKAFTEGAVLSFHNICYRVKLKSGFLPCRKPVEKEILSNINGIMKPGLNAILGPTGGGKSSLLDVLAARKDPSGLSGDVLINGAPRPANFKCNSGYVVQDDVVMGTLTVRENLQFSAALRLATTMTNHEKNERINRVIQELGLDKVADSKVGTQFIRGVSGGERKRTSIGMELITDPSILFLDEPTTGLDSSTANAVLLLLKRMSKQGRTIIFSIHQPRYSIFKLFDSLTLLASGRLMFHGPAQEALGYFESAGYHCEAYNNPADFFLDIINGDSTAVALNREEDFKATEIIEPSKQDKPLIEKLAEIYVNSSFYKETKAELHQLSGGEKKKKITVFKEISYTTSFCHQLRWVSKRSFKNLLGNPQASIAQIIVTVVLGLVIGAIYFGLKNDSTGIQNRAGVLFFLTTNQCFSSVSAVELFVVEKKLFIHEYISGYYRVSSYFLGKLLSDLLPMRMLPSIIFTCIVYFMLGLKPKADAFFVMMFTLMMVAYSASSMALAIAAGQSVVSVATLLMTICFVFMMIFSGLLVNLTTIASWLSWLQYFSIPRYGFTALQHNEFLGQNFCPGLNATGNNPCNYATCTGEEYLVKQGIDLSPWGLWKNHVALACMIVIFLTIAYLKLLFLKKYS
# Apoptosis regulator Bcl-2 (Homo sapiens), sequence (P10415 whole entry, looked up): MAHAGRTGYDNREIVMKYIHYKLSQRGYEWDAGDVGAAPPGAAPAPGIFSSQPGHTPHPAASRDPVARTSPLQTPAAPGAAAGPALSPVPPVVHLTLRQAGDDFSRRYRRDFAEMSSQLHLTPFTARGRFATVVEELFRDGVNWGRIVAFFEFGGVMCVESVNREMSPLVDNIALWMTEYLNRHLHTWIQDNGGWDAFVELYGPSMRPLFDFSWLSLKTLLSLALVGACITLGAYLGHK
smiles,measurement,setting,value
Oc1ccc2c(c1)-c1ccccc1C2,AC50,[1],38.5 µM (active)
same,outcome,[2],inactive
same,outcome,[3],inactive
same,outcome,[4],inactive
same,outcome,[5],inactive
same,outcome,[6],inactive
same,AC50,[7],25.1 µM (active)
same,outcome,[8],inactive
same,outcome,[9],inactive
same,outcome,[10],inactive
same,outcome,[11],inactive
same,outcome,[12],inactive
same,outcome,[13],inactive
same,outcome,[14],inactive
same,outcome,[15],inactive
same,outcome,BCL2L11 (gene 10018),inactive
same,outcome,[16],inactive
same,outcome,[17],inactive
same,outcome,[18],inactive
O=C(O)CCN(C1(C(=O)NO)CCCC1)S(=O)(=O)c1ccc(Oc2ccc(F)cc2)cc1,outcome,[2],inactive
same,outcome,[3],inactive
same,outcome,[4],inactive
same,outcome,[5],inactive
same,outcome,[7],inactive
same,outcome,[8],inactive
same,outcome,[9],inactive
same,outcome,[10],inactive
same,outcome,[11],inactive
same,outcome,[13],inactive
same,outcome,[14],inactive
same,outcome,[15],inactive
same,outcome,BCL2L11 (gene 10018),inactive
same,outcome,[16],inactive
same,outcome,[18],inactive
Cc1ccc(N)cc1O,outcome,[1],inactive
same,outcome,[3],inactive
same,outcome,[5],inactive
same,outcome,[6],inactive
same,AC50,[7],50 µM (active)
same,outcome,[8],inactive
same,outcome,[9],inactive
same,outcome,[10],inactive
same,outcome,[19],inactive
same,outcome,[11],inactive
same,outcome,[12],inactive
same,outcome,[13],inactive
same,outcome,[14],inactive
same,outcome,[15],inactive
same,outcome,BCL2L11 (gene 10018),inactive
same,outcome,[16],inactive
same,outcome,[18],inactive
CC(=O)c1ccc2c(c1)[C@H](NC(=O)c1ccc(F)cc1)[C@@H](O)C(C)(C)O2,outcome,[2],inactive
same,outcome,[3],inactive
same,outcome,[4],inactive
same,outcome,[5],inactive
same,outcome,[6],inactive
same,outcome,[7],inactive
same,AC50,[8],9.67 µM (active)
same,outcome,[9],inactive
same,outcome,[10],inactive
same,outcome,[19],inactive
same,outcome,[11],inactive
same,outcome,[12],inactive
same,outcome,[13],inactive
same,outcome,[14],inactive
same,outcome,[15],inactive
same,outcome,BCL2L11 (gene 10018),inactive
same,outcome,[16],inactive
same,outcome,[17],inactive
same,outcome,[18],inactive
